Data published in PubChem BioAssay (Tox21).
The source made the active and inactive calls. The call rests on the fitted dose curve; in most records, active means well fitted curve in the direction sought with a large enough effect in the repeat runs; inconclusive means weak or mixed curves; inactive means flat fitted curve, though single readings scatter.

Assay: qHTS assay to test for compound auto fluorescence at 590 nm (red) in HepG2 cells (AID 720674)
Conditions: HepG2 autofluorescence, red 540/590 nm, 1 h; series mostly up to 91.3 µM
Method in brief: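 We screened compounds on adherent HepG2 cells, incubating them for an hour at 37 C in 5% CO2 before reading emission at 590 nm under 540 nm excitation; values reflect equivalence to Rose Bengal sodium fluorescence.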
On the % scale 0 is the no-effect control and ±100 the full control effect.

Compound | outcome | fluorescence, relative to Rose Bengal
NC1=NCC2c3ccccc3Cc3ccccc3N12 (configuration not stated) | inactive | –
Cc1cc2c(s1)Nc1ccccc1N=C2N1CCN(C)CC1 | inactive | –
CCC(=O)c1ccc2c(c1)N(CCCN(C)C)c1ccccc1S2 | inactive | –
CC(=O)Oc1cc(C(C)C)c(OCCN(C)C)cc1C | – | 0.0269% [at 18.6 µM] (inactive)
CC(C)=CCCC(C)CCOC=O (configuration not stated) | inactive | –
CC1(C)C(=O)N(Cl)C(=O)N1Br | inactive | –
CCN(CC)CC1CCCCN1CC(=O)N1c2ccccc2C(=O)Nc2cccnc21 (configuration not stated) | inactive | –
CC1=C(CC(=O)O)c2cc(F)ccc2/C1=C\c1ccc(S(C)(=O)=O)cc1 | inactive | –
Cc1ccc(C)c(N)c1 | inactive | –
CC1(O)CSC(C)(O)CS1 (configuration not stated) | inactive | –
CCN(CC)CCOc1ccc(Cc2ccccc2)cc1 | inactive | –
CC(C)O | inactive | –
CC1CN(c2ccccc2)NC1=O (configuration not stated) | inactive | –
O=c1[nH]c(=O)n([C@H]2C[C@H](O)[C@@H](CO)O2)cc1C(F)(F)F | inactive | –
Cc1c[nH]c(=S)[nH]c1=O | inactive | –
O=C(CC(=O)C(F)(F)F)c1ccccc1 | inactive | –
CCCCN1C[C@H](O)[C@@H](O)[C@H](O)[C@H]1CO | inactive | –
CCCCCCOc1ccc(N)cc1 | inactive | –

Compound | outcome | fluorescence, relative to Rose Bengal
CC1=NN(c2cc(Cl)c(S(=O)(=O)O)cc2Cl)C(=O)C1N=Nc1ccc(S(=O)(=O)O)cc1 (configuration not stated) | inactive | –
CC(C)(C)C1CCCCC1=O (configuration not stated) | inactive | –
CC1=C2[C@H](/C=C(\C)C(=O)O)CC[C@@H](C)[C@H]2CC1 | inactive | –
CN1C(=O)CC(c2ccccc2)C1=O (configuration not stated) | inactive | –
Clc1cccc(-c2cc(Cl)cc(Cl)c2)c1 | inactive | –
CCCCCCCCc1ccc(S(=O)(=O)O)cc1 | inactive | –
O=C(Cl)c1cccc([N+](=O)[O-])c1 | inactive | –
C=O | inactive | –
Cc1c(N)cccc1N | inactive | –
COc1ccc(Nc2ccc(OC)cc2)cc1 | inactive | –
CCCCCCCCCCCCCCCCOP(=O)([O-])OCC[N+](C)(C)C | inactive | –
CN(CCCN1c2ccccc2CCc2ccccc21)CC(=O)c1ccc(Cl)cc1 | inactive | –
O=C1CCCCCCCCCCC(=O)OCCO1 | inactive | –
CCOC(=O)CS | inactive | –
CCOC(=O)COc1ccc2c(c1)CC(NCC(O)c1cccc(Cl)c1)CC2 (configuration not stated) | inactive | –
CCCCC(=O)O[C@]1(C(=O)CO)[C@H](C)C[C@H]2[C@@H]3CCC4=CC(=O)C=C[C@]4(C)[C@@]3(F)[C@@H](O)C[C@@]21C | inactive | –
Oc1ccccc1F | inactive | –
O=C1Nc2ccc([N+](=O)[O-])cc2C1=O | inactive | –

Assay: qHTS assay to test for compound auto fluorescence at 535 nm (green) in HepG2 cells (AID 720675)
Conditions: green autofluorescence 485/535 nm, 1 h; series mostly up to 91.3 µM

Compound | outcome | fluorescence, % of fluorescein control
NC1=NCC2c3ccccc3Cc3ccccc3N12 (configuration not stated) | inactive | –
Cc1cc2c(s1)Nc1ccccc1N=C2N1CCN(C)CC1 | inactive | –
CCC(=O)c1ccc2c(c1)N(CCCN(C)C)c1ccccc1S2 | inactive | –
CC(=O)Oc1cc(C(C)C)c(OCCN(C)C)cc1C | – | 0.0486% [at 18.6 µM] (inactive)
CC(C)=CCCC(C)CCOC=O (configuration not stated) | inactive | –
CC1(C)C(=O)N(Cl)C(=O)N1Br | inactive | –
CCN(CC)CC1CCCCN1CC(=O)N1c2ccccc2C(=O)Nc2cccnc21 (configuration not stated) | inactive | –
CC1=C(CC(=O)O)c2cc(F)ccc2/C1=C\c1ccc(S(C)(=O)=O)cc1 | inactive | –
Cc1ccc(C)c(N)c1 | inactive | –
CC1(O)CSC(C)(O)CS1 (configuration not stated) | inactive | –
CCN(CC)CCOc1ccc(Cc2ccccc2)cc1 | inactive | –
CC(C)O | inactive | –
CC1CN(c2ccccc2)NC1=O (configuration not stated) | inactive | –
O=c1[nH]c(=O)n([C@H]2C[C@H](O)[C@@H](CO)O2)cc1C(F)(F)F | inactive | –
Cc1c[nH]c(=S)[nH]c1=O | inactive | –
O=C(CC(=O)C(F)(F)F)c1ccccc1 | inactive | –
CCCCN1C[C@H](O)[C@@H](O)[C@H](O)[C@H]1CO | inactive | –
CCCCCCOc1ccc(N)cc1 | inactive | –

Compound | outcome | fluorescence, % of fluorescein control
CC1=NN(c2cc(Cl)c(S(=O)(=O)O)cc2Cl)C(=O)C1N=Nc1ccc(S(=O)(=O)O)cc1 (configuration not stated) | inactive | –
CC(C)(C)C1CCCCC1=O (configuration not stated) | inactive | –
CC1=C2[C@H](/C=C(\C)C(=O)O)CC[C@@H](C)[C@H]2CC1 | inactive | –
CN1C(=O)CC(c2ccccc2)C1=O (configuration not stated) | inactive | –
Clc1cccc(-c2cc(Cl)cc(Cl)c2)c1 | inactive | –
CCCCCCCCc1ccc(S(=O)(=O)O)cc1 | inactive | –
O=C(Cl)c1cccc([N+](=O)[O-])c1 | inactive | –
C=O | inactive | –
Cc1c(N)cccc1N | inactive | –
COc1ccc(Nc2ccc(OC)cc2)cc1 | inactive | –
CCCCCCCCCCCCCCCCOP(=O)([O-])OCC[N+](C)(C)C | inactive | –
CN(CCCN1c2ccccc2CCc2ccccc21)CC(=O)c1ccc(Cl)cc1 | inactive | –
O=C1CCCCCCCCCCC(=O)OCCO1 | inactive | –
CCOC(=O)CS | inactive | –
CCOC(=O)COc1ccc2c(c1)CC(NCC(O)c1cccc(Cl)c1)CC2 (configuration not stated) | inactive | –
CCCCC(=O)O[C@]1(C(=O)CO)[C@H](C)C[C@H]2[C@@H]3CCC4=CC(=O)C=C[C@]4(C)[C@@]3(F)[C@@H](O)C[C@@]21C | inactive | –
Oc1ccccc1F | inactive | –
O=C1Nc2ccc([N+](=O)[O-])cc2C1=O | inactive | –
